# Test results: the supplement of paper PMC9446081
# ± gives the standard deviation of the averaged measurements.
# Tests used:
# Assay in all cases: relative enzymatic activity vs untreated control (fraction); higher = less inhibition
# Conditions in all cases: 100 µM; incubation time: 2 h at 37 C
# DNA gyrase = tested on: DNA gyrase
# Procedure: (§1)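 In vitro enzymatic inhibition assays (ProFoldin kits) for 12 purified essential E. coli enzymes or complexes, each treated with 218 active antibacterial compounds at 100 µM for 2 h at 37°C. Read-outs were fluorescence or absorbance (phosphate detection, dye binding), converted to activity via standard curves and expressed relative to untreated DMSO controls.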
# DNA helicase = DNA helicase (UniProt P0ACB1)
# Sequence of DNA helicase (P0ACB1 whole entry): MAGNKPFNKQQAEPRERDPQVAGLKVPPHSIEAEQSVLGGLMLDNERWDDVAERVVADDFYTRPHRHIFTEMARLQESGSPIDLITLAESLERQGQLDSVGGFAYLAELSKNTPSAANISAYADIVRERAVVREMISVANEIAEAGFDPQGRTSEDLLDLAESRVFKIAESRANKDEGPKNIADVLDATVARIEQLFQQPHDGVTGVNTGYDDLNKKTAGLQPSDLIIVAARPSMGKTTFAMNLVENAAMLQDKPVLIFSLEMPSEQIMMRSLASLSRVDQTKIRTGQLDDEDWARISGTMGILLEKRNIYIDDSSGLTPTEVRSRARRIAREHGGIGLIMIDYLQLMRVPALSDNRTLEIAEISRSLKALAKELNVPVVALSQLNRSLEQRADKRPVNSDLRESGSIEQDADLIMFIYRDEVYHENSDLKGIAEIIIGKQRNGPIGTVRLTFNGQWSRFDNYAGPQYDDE
# Procedure: as §1
# DNA ligase = DNA ligase (UniProt B1XA82)
# Sequence of DNA ligase (B1XA82 whole entry): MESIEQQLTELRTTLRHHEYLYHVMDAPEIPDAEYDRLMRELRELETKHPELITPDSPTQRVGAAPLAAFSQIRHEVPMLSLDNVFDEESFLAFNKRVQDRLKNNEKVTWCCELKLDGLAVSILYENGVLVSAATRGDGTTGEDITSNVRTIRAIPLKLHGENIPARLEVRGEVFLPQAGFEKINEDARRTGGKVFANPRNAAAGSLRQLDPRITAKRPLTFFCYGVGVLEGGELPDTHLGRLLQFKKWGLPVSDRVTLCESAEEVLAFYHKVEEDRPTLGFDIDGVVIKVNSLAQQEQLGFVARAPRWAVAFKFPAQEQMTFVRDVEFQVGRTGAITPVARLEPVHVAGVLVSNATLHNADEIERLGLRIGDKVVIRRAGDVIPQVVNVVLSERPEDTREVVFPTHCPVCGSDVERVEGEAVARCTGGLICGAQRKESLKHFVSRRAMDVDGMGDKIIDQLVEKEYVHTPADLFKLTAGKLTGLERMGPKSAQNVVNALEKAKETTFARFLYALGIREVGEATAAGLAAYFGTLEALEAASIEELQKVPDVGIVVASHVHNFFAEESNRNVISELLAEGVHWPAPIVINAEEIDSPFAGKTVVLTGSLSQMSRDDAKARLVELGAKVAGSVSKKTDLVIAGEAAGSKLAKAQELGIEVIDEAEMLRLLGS
# Procedure: as §1
# DNA polymerase = DNA polymerase (UniProt P10443)
# Sequence of DNA polymerase (P10443 whole entry): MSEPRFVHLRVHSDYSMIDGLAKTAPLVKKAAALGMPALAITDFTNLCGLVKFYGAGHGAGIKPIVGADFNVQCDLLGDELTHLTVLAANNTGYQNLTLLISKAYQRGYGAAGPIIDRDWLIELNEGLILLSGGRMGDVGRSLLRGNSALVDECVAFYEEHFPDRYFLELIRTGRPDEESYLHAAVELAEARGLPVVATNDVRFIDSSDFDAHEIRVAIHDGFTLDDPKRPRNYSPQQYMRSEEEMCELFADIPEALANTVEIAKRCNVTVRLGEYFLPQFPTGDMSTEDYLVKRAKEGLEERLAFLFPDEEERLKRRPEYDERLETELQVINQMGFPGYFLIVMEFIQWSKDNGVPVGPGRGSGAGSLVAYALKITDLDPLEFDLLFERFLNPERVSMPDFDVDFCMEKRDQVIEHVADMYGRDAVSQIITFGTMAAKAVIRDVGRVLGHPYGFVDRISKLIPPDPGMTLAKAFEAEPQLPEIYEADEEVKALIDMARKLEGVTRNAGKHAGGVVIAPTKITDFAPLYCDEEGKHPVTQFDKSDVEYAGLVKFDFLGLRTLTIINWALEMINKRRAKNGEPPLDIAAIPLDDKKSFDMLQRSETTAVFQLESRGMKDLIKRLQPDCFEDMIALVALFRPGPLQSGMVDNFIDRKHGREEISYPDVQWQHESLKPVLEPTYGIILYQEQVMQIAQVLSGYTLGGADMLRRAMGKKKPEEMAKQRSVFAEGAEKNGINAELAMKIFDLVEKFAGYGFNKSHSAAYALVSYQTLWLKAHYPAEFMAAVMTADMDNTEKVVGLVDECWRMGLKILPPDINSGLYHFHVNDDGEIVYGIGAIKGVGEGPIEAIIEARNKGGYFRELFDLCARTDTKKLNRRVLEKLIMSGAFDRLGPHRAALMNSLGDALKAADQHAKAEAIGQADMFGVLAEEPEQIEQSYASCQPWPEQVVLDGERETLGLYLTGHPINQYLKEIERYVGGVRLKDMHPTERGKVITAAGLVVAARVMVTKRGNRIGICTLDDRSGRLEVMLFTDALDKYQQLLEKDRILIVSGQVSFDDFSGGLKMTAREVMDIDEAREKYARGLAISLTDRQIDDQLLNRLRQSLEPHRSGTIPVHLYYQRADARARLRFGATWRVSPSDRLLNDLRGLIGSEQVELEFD
# Procedure: as §1
# DNA primase = DNA primase (UniProt P0ABS7)
# Sequence of DNA primase (P0ABS7 whole entry): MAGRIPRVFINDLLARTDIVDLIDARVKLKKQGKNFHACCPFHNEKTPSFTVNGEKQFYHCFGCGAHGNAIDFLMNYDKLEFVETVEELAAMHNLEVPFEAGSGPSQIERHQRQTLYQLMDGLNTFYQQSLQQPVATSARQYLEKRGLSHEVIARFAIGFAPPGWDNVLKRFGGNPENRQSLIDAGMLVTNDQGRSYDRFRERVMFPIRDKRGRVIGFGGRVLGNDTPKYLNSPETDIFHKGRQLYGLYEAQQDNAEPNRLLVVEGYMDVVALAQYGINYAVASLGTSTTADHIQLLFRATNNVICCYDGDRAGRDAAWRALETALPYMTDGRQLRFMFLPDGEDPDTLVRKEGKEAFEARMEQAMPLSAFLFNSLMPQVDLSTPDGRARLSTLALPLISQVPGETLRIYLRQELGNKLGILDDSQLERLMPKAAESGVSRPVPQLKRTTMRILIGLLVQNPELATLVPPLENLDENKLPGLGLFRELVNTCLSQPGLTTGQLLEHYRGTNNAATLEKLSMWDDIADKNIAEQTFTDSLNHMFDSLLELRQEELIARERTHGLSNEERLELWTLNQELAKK
# Procedure: as §1
# GlmU = GlmU (UniProt A7ZTU1)
# Sequence of GlmU (A7ZTU1 whole entry, looked up): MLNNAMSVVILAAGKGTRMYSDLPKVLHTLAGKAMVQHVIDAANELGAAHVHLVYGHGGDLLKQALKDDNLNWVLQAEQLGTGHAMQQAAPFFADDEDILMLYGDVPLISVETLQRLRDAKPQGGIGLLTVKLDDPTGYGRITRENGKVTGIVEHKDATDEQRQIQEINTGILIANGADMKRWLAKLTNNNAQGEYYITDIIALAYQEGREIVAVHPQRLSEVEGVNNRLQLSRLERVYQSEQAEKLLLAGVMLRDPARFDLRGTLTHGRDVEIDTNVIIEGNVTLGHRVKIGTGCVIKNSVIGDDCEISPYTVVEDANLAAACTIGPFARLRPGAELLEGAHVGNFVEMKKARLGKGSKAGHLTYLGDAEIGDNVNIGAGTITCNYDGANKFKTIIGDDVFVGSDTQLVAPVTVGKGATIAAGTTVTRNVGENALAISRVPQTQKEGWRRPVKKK
# Procedure: as §1
# Guanlyate kinase = Guanlyate kinase (UniProt Q0TBG1)
# Sequence of Guanlyate kinase (Q0TBG1 whole entry): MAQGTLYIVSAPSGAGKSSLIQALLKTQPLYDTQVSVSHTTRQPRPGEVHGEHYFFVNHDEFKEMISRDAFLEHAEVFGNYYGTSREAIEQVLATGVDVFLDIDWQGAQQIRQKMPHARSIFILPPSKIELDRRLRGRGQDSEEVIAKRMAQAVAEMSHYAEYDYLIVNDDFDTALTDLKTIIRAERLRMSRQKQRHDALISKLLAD
# Procedure: as §1
# MurA = MurA (UniProt Q3YX52)
# Sequence of MurA (Q3YX52 whole entry): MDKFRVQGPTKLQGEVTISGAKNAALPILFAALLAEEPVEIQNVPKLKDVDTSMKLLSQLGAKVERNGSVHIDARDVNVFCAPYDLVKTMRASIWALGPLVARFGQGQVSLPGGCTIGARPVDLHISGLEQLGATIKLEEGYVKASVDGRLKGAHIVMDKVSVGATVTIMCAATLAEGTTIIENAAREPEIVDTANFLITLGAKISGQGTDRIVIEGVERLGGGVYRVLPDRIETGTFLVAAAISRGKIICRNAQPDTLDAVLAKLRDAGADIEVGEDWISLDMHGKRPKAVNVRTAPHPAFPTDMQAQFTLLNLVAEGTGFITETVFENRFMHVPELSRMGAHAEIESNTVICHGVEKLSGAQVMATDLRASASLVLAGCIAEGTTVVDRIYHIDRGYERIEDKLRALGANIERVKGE
# Procedure: as §1
# MurD = molecular target: T1, MurD (UniProt P14900)
# T1 sequence (whole entry): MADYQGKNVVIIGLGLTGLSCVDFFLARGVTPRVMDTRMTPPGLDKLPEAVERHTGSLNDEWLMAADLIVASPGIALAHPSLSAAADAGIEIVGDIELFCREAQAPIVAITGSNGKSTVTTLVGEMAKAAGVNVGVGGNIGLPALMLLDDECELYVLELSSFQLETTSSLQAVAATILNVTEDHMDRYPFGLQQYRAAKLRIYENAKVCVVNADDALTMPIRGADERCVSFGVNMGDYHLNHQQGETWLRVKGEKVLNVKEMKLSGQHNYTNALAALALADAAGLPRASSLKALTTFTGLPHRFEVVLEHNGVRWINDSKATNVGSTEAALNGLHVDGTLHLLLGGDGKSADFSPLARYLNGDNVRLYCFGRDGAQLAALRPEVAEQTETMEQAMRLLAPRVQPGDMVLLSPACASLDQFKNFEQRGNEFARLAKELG
# Procedure: as §1
# MurF = molecular target: T2, MurF (UniProt P11880)
# T2 sequence (whole entry): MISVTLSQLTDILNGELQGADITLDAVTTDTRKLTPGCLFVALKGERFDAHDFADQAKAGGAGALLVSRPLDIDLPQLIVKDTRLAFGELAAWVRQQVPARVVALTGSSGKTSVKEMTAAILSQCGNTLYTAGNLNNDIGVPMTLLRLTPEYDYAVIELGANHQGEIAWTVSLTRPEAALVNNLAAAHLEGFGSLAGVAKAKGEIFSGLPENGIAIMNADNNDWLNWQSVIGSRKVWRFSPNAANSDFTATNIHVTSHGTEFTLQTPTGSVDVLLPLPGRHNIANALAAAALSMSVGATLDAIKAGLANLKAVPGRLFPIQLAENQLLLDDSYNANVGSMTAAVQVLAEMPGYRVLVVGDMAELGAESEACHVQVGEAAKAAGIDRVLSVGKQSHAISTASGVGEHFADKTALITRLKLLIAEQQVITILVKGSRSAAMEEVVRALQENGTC
# Procedure: as §1
# RNA polymerase = tested on: RNA polymerase
# Procedure: as §1
SMILES,relative enzymatic activity (DNA gyrase),relative enzymatic activity (DNA helicase),relative enzymatic activity (DNA ligase),relative enzymatic activity (DNA polymerase),relative enzymatic activity (DNA primase),relative enzymatic activity (GlmU),relative enzymatic activity (Guanlyate kinase),relative enzymatic activity (MurA),relative enzymatic activity (MurD),relative enzymatic activity (MurF),relative enzymatic activity (RNA polymerase)
NC(=O)NN=Cc1ccc([N+](=O)[O-])o1,0.958 ± 0.23,0.58 ± 0.06,1.11 ± 0.018,1.32 ± 0.48,0.739 ± 0.24,0.955 ± 0.085,0.897 ± 0.13,0.491 ± 0.15,0.559 ± 0.37,0.933 ± 0.28,0.8 ± 0.09
CON=C1CN(c2nc3c(cc2F)c(=O)c(C(=O)O)cn3C2CC2)CC1CN.CS(=O)(=O)O (stereo not drawn),0.058 ± 0.082,0.479 ± 0.14,1.09 ± 0.24,1.26 ± 0.31,0.805 ± 0.059,0.919 ± 0.027,0.856 ± 0.23,0.4853 ± 0.00068,0.503 ± 0.35,0.919 ± 0.19,0.88 ± 0.012
CCN1CCN(C(=O)NC(C(=O)NC2C(=O)N3C(C(=O)O)=C(CSc4nnnn4C)CSC23)c2ccc(O)cc2)C(=O)C1=O (stereo not drawn),0.414 ± 0.27,0.636 ± 0.11,1.35 ± 0.11,1.23 ± 0.34,0.673 ± 0.16,1.09 ± 0.17,0.828 ± 0.076,0.0994 ± 0.0088,0.546 ± 0.35,0.965 ± 0.23,0.96 ± 0.2
CN(C)c1ccc(O)c2c1C[C@H]1C[C@H]3[C@H](N(C)C)C(=O)[C@@H](C(N)=O)C(=O)[C@@]3(O)C(=O)[C@H]1C2=O,0.636 ± 0.27,0.47 ± 0.11,0.8372 ± 0.0039,0.973 ± 0.03,0.776 ± 0.056,1.03 ± 0.019,0.692 ± 0.016,0.306 ± 0.14,0.607 ± 0.43,0.981 ± 0.18,0.686 ± 0.011
CN1CCN(c2c(F)cc3c(=O)c(C(=O)O)cn4c3c2SCC4)CC1,0.0039 ± 0.0055,0.623 ± 0.2,1.02 ± 0.03,1.21 ± 0.25,0.807 ± 0.022,0.952 ± 0.026,0.926 ± 0.19,0.7644 ± 0.0074,0.608 ± 0.44,0.899 ± 0.27,0.844 ± 0.023
CC[C@H]1OC(=O)C[C@@H](O)[C@H](C)[C@@H](O[C@@H]2O[C@H](C)C[C@H](N(C)C)[C@H]2O)[C@@H](CC=O)C[C@@H](C)C(=O)/C=C/[C@]2(C)O[C@H]2[C@@H]1C,0.781 ± 0.33,0.296 ± 0.13,0.912 ± 0.064,1.17 ± 0.26,0.854 ± 0.017,1.0039 ± 0.00034,0.968 ± 0.11,0.673 ± 0.17,0.55 ± 0.38,1.06 ± 0.2,0.864 ± 0.08
C[C@H]1COc2c(C3(N)CC3)c(F)cc3c(=O)c(C(=O)O)cn1c23,0.0356 ± 0.05,0.447 ± 0.079,0.801 ± 0.074,0.5 ± 0.7,0.8435 ± 0.0058,0.995 ± 0.012,0.991 ± 0.021,0.619 ± 0.16,0.578 ± 0.38,0.946 ± 0.25,0.861 ± 0.087
Cn1sccc1=O,0.437 ± 0.62,0.607 ± 0.19,1 ± 0.053,1 ± 0.17,0.8591 ± 0.0028,0.622 ± 0.045,0.903 ± 0.084,0.0867 ± 0.0083,0.579 ± 0.4,0.968 ± 0.27,0.847 ± 0.097
O=C(Cn1cnnn1)NC1C(=O)N2C(C(=O)O)=C(CSc3nncs3)CSC12 (stereo not drawn),0.793 ± 0.43,0.757 ± 0.21,0.955 ± 0.18,0.505 ± 0.68,0.828 ± 0.017,1.045 ± 0.0046,0.932 ± 0.17,0.307 ± 0.16,0.598 ± 0.37,1.01 ± 0.22,0.799 ± 0.011
C=CC1=C(C(=O)O)N2C(=O)[C@@H](NC(=O)/C(=N\OCC(=O)O)c3csc(N)n3)[C@H]2SC1,0.321 ± 0.084,0.432 ± 0.089,0.941 ± 0.17,1.06 ± 0.23,0.662 ± 0.021,1.046 ± 0.0058,0.886 ± 0.1,0.0787 ± 0.0056,0.606 ± 0.41,0.954 ± 0.18,0.822 ± 0.32
O=C([O-])C1=C(CSc2nnnn2CS(=O)(=O)[O-])CSC2C(NC(=O)C(O)c3ccccc3)C(=O)N12.[Na+].[Na+] (stereo not drawn),0.964 ± 0.12,0.74 ± 0.14,1.26 ± 0.45,1.24 ± 0.4,0.753 ± 0.0084,1.1 ± 0.034,0.879 ± 0.012,0.1 ± 0.034,0.217 ± 0.2,1.03 ± 0.24,0.815 ± 0.068
NC(C(=O)NC1C(=O)N2C(C(=O)O)=C(Cl)CSC12)c1ccccc1 (stereo not drawn),1.09 ± 0.06,0.441 ± 0.046,1.07 ± 0.039,1.38 ± 0.51,0.74 ± 0.23,0.982 ± 0.015,1.04 ± 0.088,0.0755 ± 0.013,0.58 ± 0.4,0.945 ± 0.26,0.971 ± 0.085
Nc1c2ccccc2nc2ccccc12,0.766 ± 0.37,0.595 ± 0.097,0.519 ± 0.092,1.01 ± 0.28,0.573 ± 0.14,0.933 ± 0.059,0.3108 ± 0.001,0.74 ± 0.14,0.589 ± 0.38,0.94 ± 0.25,0.505 ± 0.016
